From the supplement of paper PMC3334620
In all, about 33,000 sequences were measured (“E-score (-0.5 to 0.5)”: median about -0.035, highest 2% from about 0.35 on). This excerpt belongs to a sample that is enriched for the highest values.

These sequences were tested against T1, Pdr3 (UniProt P33200) (assay: PBM E-score (8-mer binding enrichment) (E-score (-0.5 to 0.5)); higher = stronger / more preferred TF binding). Conditions: protein concentration: 200 nM; construct: GST-full length.
T1 sequence: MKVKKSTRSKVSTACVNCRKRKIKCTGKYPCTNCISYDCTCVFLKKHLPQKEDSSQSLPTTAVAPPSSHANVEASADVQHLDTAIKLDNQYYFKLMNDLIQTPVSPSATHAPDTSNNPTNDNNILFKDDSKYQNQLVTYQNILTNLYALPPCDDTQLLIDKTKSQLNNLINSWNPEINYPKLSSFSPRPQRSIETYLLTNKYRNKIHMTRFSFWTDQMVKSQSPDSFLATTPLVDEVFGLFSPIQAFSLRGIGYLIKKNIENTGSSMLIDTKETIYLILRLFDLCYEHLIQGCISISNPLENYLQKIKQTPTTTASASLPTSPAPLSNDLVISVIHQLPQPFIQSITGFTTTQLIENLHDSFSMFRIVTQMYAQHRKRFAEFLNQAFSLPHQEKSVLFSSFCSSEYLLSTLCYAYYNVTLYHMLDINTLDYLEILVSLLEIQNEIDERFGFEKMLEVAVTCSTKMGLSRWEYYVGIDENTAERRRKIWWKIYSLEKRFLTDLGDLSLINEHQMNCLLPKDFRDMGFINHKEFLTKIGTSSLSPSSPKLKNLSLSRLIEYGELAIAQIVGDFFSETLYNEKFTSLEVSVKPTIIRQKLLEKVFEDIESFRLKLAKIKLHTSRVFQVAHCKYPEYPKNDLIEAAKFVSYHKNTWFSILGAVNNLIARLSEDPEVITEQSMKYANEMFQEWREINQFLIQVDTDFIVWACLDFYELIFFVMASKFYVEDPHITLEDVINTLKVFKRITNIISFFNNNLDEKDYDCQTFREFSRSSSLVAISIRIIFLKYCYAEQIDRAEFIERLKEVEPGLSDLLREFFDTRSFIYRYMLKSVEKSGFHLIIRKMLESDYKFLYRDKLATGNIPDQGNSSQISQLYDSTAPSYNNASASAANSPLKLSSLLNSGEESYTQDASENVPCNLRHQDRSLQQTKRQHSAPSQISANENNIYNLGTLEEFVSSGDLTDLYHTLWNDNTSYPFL
Protocol: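 Universal 'all 10-mer' protein binding microarrays (Agilent AMADID 015681) probed with GST-tagged S. cerevisiae TFs (full-length or DBD) made by in vitro transcription/translation (PURExpress), about 100-200 nM. Bound TF was detected with fluorescent anti-GST. Each ungapped 8-mer (which stands for itself and its reverse complement) is scored by the PBM enrichment score (E-score), a modified Wilcoxon-Mann-Whitney statistic from -0.5 to +0.5, computed with the Universal PBM Analysis Suite. Scale: above 0.35 generally sequence-specific binding.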

Compared with ACTGGGAC, AGAACGTA is lower in “PBM E-score” value: -0.0292 for the first, -0.0336 for the second.

Going from ACGGGCCA to ATTTCCGG, the “PBM E-score” value rises from 0.117 to 0.456.

Compared with CTTTCCCC, CTTTCCCA is lower in “PBM E-score” value: 0.117 for the first, 0.0901 for the second.

Compared with CTTTCCTC, ATTTCCTG is higher in “PBM E-score” value: -0.162 for the first, 0.0852 for the second.

Compared with CTTTCCGC, CTTTCCAA is lower in “PBM E-score” value: 0.384 for the first, -0.0271 for the second.

Going from ATTTCCGA to CTTTCCGA, the “PBM E-score” value rises from 0.338 to 0.413.

First: GTTTCCAA
Second: GTTTCCCA
The “PBM E-score” value of the first is lower: -0.274 for the first, 0.0393 for the second.

Going from GTTTCCGA to CGCGAAAA, the “PBM E-score” value falls from 0.429 to 0.096.

Compared with ACGCTTCG, CGCCTGGC is lower in “PBM E-score” value: 0.00401 for the first, -0.0374 for the second.

Compared with CAACTTCC, AATTTAAT is lower in “PBM E-score” value: 0.225 for the first, 0.128 for the second.

Compared with AAACCTAC, CTGCCGCC is higher in “PBM E-score” value: -0.103 for the first, -0.0369 for the second.

Compared with GGAAGATA, GCCCAGAC is lower in “PBM E-score” value: 0.234 for the first, -0.222 for the second.

Going from AAATGATG to CTACAAAG, the “PBM E-score” value falls from 0.133 to -0.116.

Going from ATTTCCGC to ATTTCCTC, the “PBM E-score” value falls from 0.413 to 0.154.

First: ATTTCCAC
Second: AGCACAAA
The “PBM E-score” value of the first is higher: 0.131 for the first, 0.12 for the second.

First: CGGGCGTC
Second: AGATTCCG
The “PBM E-score” value of the first is lower: 0.193 for the first, 0.453 for the second.

First: CGATTCCA
Second: CGATTCCC
The “PBM E-score” value of the first is lower: 0.112 for the first, 0.181 for the second.

Going from AGATTCCT to CGATTCCG, the “PBM E-score” value rises from -0.088 to 0.466.

Going from AGATTCCC to AACGTGAT, the “PBM E-score” value falls from 0.198 to -0.0792.

Going from ACCGGCTC to TGACGGAA, the “PBM E-score” value rises from 0.122 to 0.445.

Going from AGACGGAT to AGACGGAA, the “PBM E-score” value rises from 0.249 to 0.422.

First: TGACGGCA
Second: CGACGGAG
The “PBM E-score” value of the first is lower: 0.135 for the first, 0.331 for the second.

First: CGACGGAA
Second: GGACGGTA
The “PBM E-score” value of the first is higher: 0.439 for the first, 0.118 for the second.

Going from AGACGGAG to CGACGGAC, the “PBM E-score” value rises from 0.216 to 0.342.

First: GGACGGAC
Second: GGACGGAA
The “PBM E-score” value of the first is lower: 0.293 for the first, 0.429 for the second.

First: TGACGAAA
Second: ATAATACA
The “PBM E-score” value of the first is lower: -0.112 for the first, 0.212 for the second.

Going from ATGATGGC to GGATCTCA, the “PBM E-score” value rises from 0.0224 to 0.0621.

Going from TCCAAGGA to CGGAACCA, the “PBM E-score” value rises from -0.00825 to 0.483.

Compared with AGGAACCG, GGGAACCC is higher in “PBM E-score” value: 0.123 for the first, 0.133 for the second.

First: TGGAACCA
Second: GGGAACCA
The “PBM E-score” value of the first is higher: 0.188 for the first, -0.0124 for the second.

Going from CAGAACCG to CGGAACCC, the “PBM E-score” value rises from 0.116 to 0.477.

First: AGGAACCC
Second: CGGAACCG
The “PBM E-score” value of the first is lower: 0.00054 for the first, 0.482 for the second.

Compared with ACTCCATA, CACAGTAC is higher in “PBM E-score” value: -0.0901 for the first, -0.0825 for the second.

First: ATCTCTTA
Second: AATCTCTG
The “PBM E-score” value of the first is higher: -0.0707 for the first, -0.185 for the second.

First: TACGACTA
Second: CCTCTAAC
The “PBM E-score” value of the first is higher: -0.179 for the first, -0.199 for the second.

Going from TCACTGAA to GCATCCTA, the “PBM E-score” value falls from 0.0661 to 0.00911.

Going from GAGGGTTA to GCCCGGCA, the “PBM E-score” value rises from -0.131 to 0.225.

Going from TGCCGGCA to AACCGGCA, the “PBM E-score” value falls from 0.385 to 0.158.

First: GGCCGGCA
Second: TGCCGACA
The “PBM E-score” value of the first is higher: 0.367 for the first, 0.123 for the second.

Going from GGCCGGCC to ACCGTTAG, the “PBM E-score” value falls from 0.326 to -0.208.

Going from GGGCCCCA to GGCTAAGA, the “PBM E-score” value falls from 0.092 to -0.0826.

Going from AACACGGA to AACACGGG, the “PBM E-score” value falls from 0.374 to 0.116.

First: GACACGGA
Second: AACACGGC
The “PBM E-score” value of the first is higher: 0.393 for the first, 0.154 for the second.

Going from GACACGGC to CACACGGA, the “PBM E-score” value rises from 0.171 to 0.304.

Compared with GCGACCTA, GCACGGCC is higher in “PBM E-score” value: 0.0108 for the first, 0.21 for the second.

First: GCACGGGA
Second: ACACGGAC
The “PBM E-score” value of the first is higher: 0.315 for the first, 0.299 for the second.

First: GCACGGCA
Second: GCACGGAA
The “PBM E-score” value of the first is lower: 0.103 for the first, 0.451 for the second.

Compared with GCACGGAC, ATGCAGCA is lower in “PBM E-score” value: 0.356 for the first, 0.00559 for the second.

Compared with ACAGGGTA, AGATTCAG is higher in “PBM E-score” value: -0.12 for the first, -0.0749 for the second.

Compared with GGTATTCA, CACCGTCA is lower in “PBM E-score” value: 0.0285 for the first, 0.00596 for the second.

Going from CCTAACTA to GCGTAGCA, the “PBM E-score” value rises from -0.0709 to 0.0185.

First: ATTATCCG
Second: ATTATCCA
The “PBM E-score” value of the first is higher: 0.388 for the first, 0.0658 for the second.

Compared with ATTATCCC, CCACTGCA is lower in “PBM E-score” value: 0.185 for the first, -0.0534 for the second.

First: GCTTGGCC
Second: CGGGAAAA
The “PBM E-score” value of the first is lower: -0.00234 for the first, 0.221 for the second.

Going from CCGCTCCG to ACGCTCCG, the “PBM E-score” value falls from 0.378 to 0.315.

Going from CCGCTCCC to ACATCTCG, the “PBM E-score” value falls from 0.151 to -0.111.

Compared with ATCACGGG, ATGACGGA is higher in “PBM E-score” value: 0.0804 for the first, 0.362 for the second.

Going from GTCACGCA to CTCACGGA, the “PBM E-score” value rises from -0.0717 to 0.325.

Going from GTGACGGA to ATGACGGC, the “PBM E-score” value falls from 0.31 to 0.141.

Going from ATCACGGC to GTCACGGA, the “PBM E-score” value rises from 0.218 to 0.415.

First: ATCACGGA
Second: AAGGAAGC
The “PBM E-score” value of the first is higher: 0.391 for the first, -0.0529 for the second.

Going from CACACCGC to CCCTAATA, the “PBM E-score” value falls from 0.166 to -0.113.

Going from GAAGGAAA to AGGCGTAC, the “PBM E-score” value falls from -0.00233 to -0.182.

Compared with ATGTCTCA, AGGAACGC is higher in “PBM E-score” value: -0.0576 for the first, -0.00648 for the second.

Going from CAGAACGC to GGGAACGA, the “PBM E-score” value falls from 0.0429 to 0.0381.

Going from CGGAACGA to AGGAACGA, the “PBM E-score” value falls from 0.464 to -0.1.

First: CGGAACGC
Second: ACACCGAC
The “PBM E-score” value of the first is higher: 0.466 for the first, 0.0164 for the second.

Compared with CCGGACCA, TCGGACCA is lower in “PBM E-score” value: 0.337 for the first, 0.292 for the second.

Compared with ACGGACCG, ACGGACCA is higher in “PBM E-score” value: 0.309 for the first, 0.359 for the second.

Compared with GCGGACCA, ACGGACCT is lower in “PBM E-score” value: 0.366 for the first, 0.275 for the second.

Compared with AGGTGTGA, GTGGTGGA is higher in “PBM E-score” value: -0.138 for the first, -0.0783 for the second.

Compared with CAGTTGGA, CGTGCAGA is lower in “PBM E-score” value: -0.0903 for the first, -0.148 for the second.

Going from AGCGGAGC to AGCGGAGA, the “PBM E-score” value rises from 0.216 to 0.232.

Compared with CGCGGTGC, CGCGGAGC is higher in “PBM E-score” value: 0.172 for the first, 0.445 for the second.

Compared with CGCGGAGA, GGCGGAGA is lower in “PBM E-score” value: 0.415 for the first, 0.288 for the second.

First: CGAACTGA
Second: CTCGCGAC
The “PBM E-score” value of the first is lower: 0.0143 for the first, 0.0674 for the second.

Going from GTCGCGAA to GTCGCGAC, the “PBM E-score” value rises from 0.0709 to 0.38.

Going from ACCTCTTC to GATCCATC, the “PBM E-score” value rises from -0.0577 to 0.232.

Going from ATCTTCCG to CCCTTCCC, the “PBM E-score” value falls from 0.376 to 0.0658.

First: AACTTCCA
Second: AACTTCCG
The “PBM E-score” value of the first is lower: 0.0852 for the first, 0.388 for the second.

First: ACCTTCCT
Second: ACCTTCCC
The “PBM E-score” value of the first is lower: -0.244 for the first, 0.0674 for the second.

First: CCCTTCCA
Second: CCCTTCCG
The “PBM E-score” value of the first is lower: -0.00559 for the first, 0.392 for the second.

Compared with ATCTTCCA, AACTTCCT is higher in “PBM E-score” value: -0.196 for the first, -0.108 for the second.

First: ATCTTCCC
Second: ACCTTCCG
The “PBM E-score” value of the first is lower: 0.268 for the first, 0.394 for the second.

Going from GAGCGTCC to AGCAATGA, the “PBM E-score” value rises from -0.174 to -0.0334.

First: CTCTTTCA
Second: ATGCTCAC
The “PBM E-score” value of the first is lower: -0.137 for the first, -0.048 for the second.
